Screens: PubChem, National Center for Advancing Translational Sciences (NCATS)
Pf Dd2 growth – qHTS Primary assay for Inhibitors of Plasmodium falciparum Dd2 growth in vitro; P. falciparum Dd2 growth, SYBR Green, 72 h; Potency, µM (series often up to 28.9 µM), without a hit: at the top dose activity, negative = inhibition, usual class: inhibitors; hit rate 4.3% among 120,000; AID 1347417, 2020; active means well fitted inhibition curve with a large enough effect;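 further: plate controls were DMSO vehicle for no effect and reference drug for full effect; nearly all actives have a fitted effect of over 65% in size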
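Readout: SYBR Green fluorescence, 485 nm excitation, 535 nm emission, after ~16 h lysis at 37C. Before that, Dd2-infected red cells (2.5% hematocrit) grew 72 h with compound, 29 uM top final concentration.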
The depositor's hits bear a star; i = inactive; [ ] = another dose, or the depositor's remark. Only a selection was taken, and hits are over-represented in it overall. Potency means the concentration at half of the fitted maximal effect.

SMILES	Pf Dd2 growth
COc1ccc2[nH]cc(CCNC(=O)Nc3ccc(F)cc3)c2c1	19%
Cc1nnc(CN2CCC(N3CCCC(C(=O)NCCc4ccccc4)C3)CC2)o1 (centres undefined)	-1%
CCC(C)NC(=O)Cn1c(C)ccc(NC(=O)Nc2ccc(C)cc2)c1=O (centres undefined)	i
COc1ccc([C@H]2C[C@@H](O)[C@@H](O)[C@@H]2NC(=O)c2ccc(C#N)cc2)cc1	33%[44.1 µM]
CC(=O)N1CCCC1c1nc2ccccc2n1Cc1ccc(F)cc1 (centres undefined)	23%
CCC(=O)N1CCc2cc(Br)cc(S(=O)(=O)N3CCCC(C(=O)Nc4cccc(C)c4C)C3)c21 (centres undefined)	5µM*
CC(=O)N1CCNc2cc(NCc3ccc(F)cc3)ncc2C1	-10%[44.1 µM]
CN1C(=O)[C@H]2CN(Cc3ccc(F)c(Br)c3)C[C@H]2C1=O	-2%
CCC(=O)N(C1CCOCC1)C1CCN(Cc2cc(OC)cc(OC)c2)CC1	8%
Cn1nc(C2CCN(C(=O)c3ccc(C(F)(F)F)cc3)CC2)[nH]c1=O	-13%
Cc1ccc([S+](=O)([O-])N2CCCC(c3nn(-c4ccccc4)c(=O)[nH]3)C2)cc1 (centres undefined)	i
Cn1nc(C2CCN(C(=O)Nc3ccccc3)CC2)[nH]c1=O	-24%[44.1 µM]
C#C[C@H]1CN2CC[C@H]1C[C@@H]2COC(=O)Nc1ccc(C(C)(C)C)cc1	-15%[44.1 µM]
NCC(=O)N1CCCC2(Cc3ccccc3CN2C(=O)Cc2cccc(Cl)c2)C1 (centres undefined)	13µM*
COc1ccc(-c2cc([C@H]3CN4CC[C@H]3C[C@@H]4CNS(=O)(=O)c3ccc(NC(C)=O)cc3)n(C)n2)cc1	i
C=CCNC(=O)Cc1ccc(N(Cc2ccc(C)cc2)C(=O)c2ccco2)cc1	-2%
N#Cc1ccc(CN2CCC3(CC2)CC(=O)c2ccccc2O3)cc1	i
COc1ccc(C(=O)N2CCn3c(nnc3[C@@H]3C[C@@H](O)CN3C(C)C)C2)c(OC)n1	-28%
Cc1cccc(CN2CCc3c(cc(C(=O)O)n3C)C2)c1	i
Cc1oc2ccn(Cc3ccccc3F)c(=O)c2c1C(=O)N1CCN(c2ccccc2)CC1	-22%
CCn1c(=O)n(CC)c2cc(N3CCCCC3)c(NC(=O)Nc3cc(Cl)ccc3OC)cc21	8.9µM*
CCC(CC)c1cc([C@H]2CN3CC[C@H]2C[C@@H]3CNC2CCN(C)CC2)nc(-c2ccncc2)n1	1.4µM*
CN1CCCN(C[C@@H]2CN(Cc3cccc(CCN)c3)C[C@@H]2CO)CC1	11%
Cc1ccsc1CN(Cc1ccc(CN(C)S(C)(=O)=O)o1)CC(C)C	8.9µM*
COc1ccc(CCNc2ncnc3c2c(-c2ccccc2)cn3-c2ccc(Cl)cc2)cc1OC	i
SMILES	Pf Dd2 growth
CC(C)CCN1CCC(N2CCN(S(=O)(=O)c3ccc(Cl)cc3)CC2)C1=O (centres undefined)	0%
Cc1cc(C(=O)NC2CC(=O)N(Cc3ccccc3C(F)(F)F)C2)nn1C (centres undefined)	-5%
COc1nc2nc(CCc3ccccc3)n(C)c2cc1Nc1ccncn1	-12%[44.1 µM]
COc1ccc(CCNC(=O)CN2C(=O)NC3(CCC(C)CC3)C2=O)cc1OC (centres undefined)	i
COCCc1noc(-c2nc(-c3ccccc3F)no2)n1	-18%
CCCCN1CCN(C(=O)c2cc(Cl)c(C)c(Cl)c2)CC1=O	-7%
CN(C)CCC(=O)N1Cc2ccccc2CC2(CCCCN2CC2CCOCC2)C1 (centres undefined)	-30%
CCc1ccc(-n2nc(C)c3c(C(=O)N4CCN(c5cccc(Cl)c5)CC4)cc(C)nc32)cc1	11µM*
CC(C)CN1C(=O)CO[C@H](c2ccc(NS(=O)(=O)c3cccc(F)c3)cc2)[C@H]1CO	i
COCCNC(=O)c1cc(C2CC2)nc2c1c(C1CCCNC1)nn2C (centres undefined)	12%
CCOc1ccc(C2Cn3nnc(-c4nc(C)no4)c3CO2)cc1 (centres undefined)	i
COc1ccc(CCc2nc3nccc(-c4ccncc4)n3n2)cc1OC	-11%
NCCc1cccc(CN2CCC(OCc3ccccc3)CC2)c1	4.5µM*
COc1ccc(Nc2c3c(nc4ccc(NC(=O)/C=C/c5cccc(OC)c5OC)cc24)CCCC3)cc1OC	4µM*
Clc1ccccc1C1(c2ccnc(NCc3ccncc3)n2)CCNCC1	-10%
CC[C@H]1CN(Cc2ccc(OC)cc2O)CC[C@H]1CC(=O)N1CCOCC1	7.9µM*
CCc1noc(Cn2nc(-c3ccccc3)c3ccccc3c2=O)n1	-12%
Cc1noc(C)c1CN[C@@H]1C[C@H](CO)[C@@H](O)[C@H]1O	10%[44.1 µM]
COCCN1CC2(CCCN(C(=O)c3cc(-c4ccsc4)n[nH]3)C2)CCC1=O (centres undefined)	-18%
O=C(NC1CC1)C1COC2(CCN(C(=O)Cc3cccs3)CC2)N1C(=O)c1ccc(F)cc1 (centres undefined)	-30%
CCCCCS(=O)(=O)c1oc(-c2cccs2)nc1S(=O)(=O)c1ccc(C)cc1	7%
Cc1cn2nc(C(=O)Nc3ccc(Cl)cc3C)cc2c(N(C)Cc2ccccc2)n1	10µM*
CCOc1cc(=O)n2c(c1C(=O)N1CCN(C3CCCCC3)CC1)CCCCC2	-7%
COC[C@H]1C[C@@H](NC(C)=O)[C@H](O)[C@@H]1O	23%[76.6 µM]
OC[C@@H]1O[C@H](CNC2CCOCC2)[C@H](N2CCCCC2)[C@@H]1O	-12%[44.1 µM]
SMILES	Pf Dd2 growth
COc1cc(-c2onc(C)c2C(=O)NCCC(c2ccccc2)c2ccccc2)cc(OC)c1OC	11µM*
CC(O)c1cc2n(n1)CCCN(CC(=O)N1CCOc3ccccc31)C2 (centres undefined)	-6%
O=C(NCc1cccs1)c1cc2c(s1)CCN(C(=O)c1ccc(F)cc1)C2	i
CC(C)CCN1CCOc2cc([S+](=O)([O-])Nc3cccnc3)ccc2C1	i
COc1ccc(NC(=O)c2ccc(-c3cccc(Cl)c3C)o2)cc1	10%
COc1cc(OC)cc(C(=O)N2CCCN(S(C)(=O)=O)c3ccccc32)c1	-15%
N#Cc1ccc(C(=O)N2C[C@@H]3C[C@H](C2)c2c(-c4cccs4)ccc(=O)n2C3)cc1	-27%[44.1 µM]
COc1ccc(N2CCN(C(=O)CC3CCCCN(C)C3=O)CC2)cc1 (centres undefined)	-20%
Cc1nc(-c2ccco2)cc([C@H]2CN3CC[C@H]2C[C@@H]3CNC2CCOCC2)n1	11µM*
O=C1Nc2ccccc2CN(Cc2ccc(Cl)cc2)C12CCNC2 (centres undefined)	10µM*
COc1ccc(OC2CN(Cc3ccc(NC(C)=O)cc3)C2)cc1	-3%
O=C(Nc1ccc2c(N3CCCC3)ncnc2c1)c1cccc(F)c1	2µM*
Cc1cccc(N2C(=O)CSC23C(=O)N(CC(=O)NCc2ccccc2Cl)c2ccccc23)c1 (centres undefined)	10µM*
Fc1cc(F)cc(Cc2nc3nccc(-c4ccco4)n3n2)c1	-17%
COCCNC(=O)C[C@@H]1C[C@H]2O[C@H](CNC(=O)N3CCOCC3)[C@@H](O)[C@H]2O1	0%[44.1 µM]
COc1ccc(N2CCN(C(=O)CN3C(=O)NC4(CCC(C)CC4)C3=O)CC2)cc1 (centres undefined)	1%
